The campaign covered roughly 280,000 compounds. About 180 (0.064%) were called active. Calls follow the shape of the dose curve; as a rule, active = well fitted inhibition curve with a large enough effect; inconclusive = small, poorly fitted or top-dose-only effect, or effect the other way; inactive = flat fitted curve, though single readings scatter. Many of the other results were omitted from the sample, so actives are more common in it than they were.
target: Thyroid hormone receptor beta (Homo sapiens) (UniProt P10828); assay: qHTS for Inhibitors of the Interaction of Thyroid Hormone Receptor and Steroid Receptor Coregulator 2; settings: TRbeta-SRC2 peptide binding, fluorescence polarization, receptor liganded with 1 µM T3; series mostly up to 106 µM; activity change, negative = inhibition: at the top concentration;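 also: plate controls were bound peptide for no effect and peptide without receptor for full effect; nearly all actives have a fitted effect of over 50% in size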
Sequence (P10828 whole entry, looked up, the tested form may be a part): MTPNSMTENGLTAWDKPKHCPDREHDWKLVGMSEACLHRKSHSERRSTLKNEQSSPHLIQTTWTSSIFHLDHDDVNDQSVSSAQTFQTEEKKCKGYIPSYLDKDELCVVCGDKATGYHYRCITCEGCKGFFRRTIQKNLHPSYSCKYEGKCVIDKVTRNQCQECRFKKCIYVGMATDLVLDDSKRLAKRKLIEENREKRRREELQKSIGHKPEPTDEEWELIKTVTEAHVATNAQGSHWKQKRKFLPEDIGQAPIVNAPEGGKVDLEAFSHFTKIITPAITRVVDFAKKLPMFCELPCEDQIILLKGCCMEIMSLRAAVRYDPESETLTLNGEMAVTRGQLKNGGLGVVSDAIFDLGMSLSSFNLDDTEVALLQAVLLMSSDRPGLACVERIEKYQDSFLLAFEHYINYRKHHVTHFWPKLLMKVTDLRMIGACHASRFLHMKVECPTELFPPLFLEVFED
Outline: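 Assay buffer: 20 mM Tris-HCl, 100 mM NaCl, 10% glycerol, 1 mM EDTA, 0.01% NP-40, 1 mM DTT, 1 uM T3, 5% DMSO; TRb LBD 0.6 uM, Texas Red SRC2 20 nM; FP after 5 hr.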

Activity change, negative = inhibition, inactive:
O=C(C1CCC(Cn2c(=O)c3sccc3n(Cc3ccccc3F)c2=O)CC1)N1CCCCC1 (centres undefined) 4.55%
CCOc1ccc(C(=O)/C=C/c2cn(CC(O)CN3CCCCCC3)c3ccccc23)cc1 (centres undefined) -2.38%
COc1ccc(Cl)cc1-n1c(CCC(=O)O)ccc1-c1ccc(C)cc1 -2.76%
CCOc1ccc(C2C(=O)N(C3CCCCC3)CC(=O)N2CCC2=CCCCC2)cc1OC (centres undefined) -5.28%
COc1ccc(NC(=O)C2CCN(c3ccc(Sc4ccc(C)cc4)nn3)CC2)c(OC)c1 -5.8%
CCN(CC)c1ccc(NC(=O)CN2CCN(CC(=O)Nc3ccc(Cl)cc3)CC2)cc1 0.686%
Cc1cccc(N2CCN(C(=O)c3cc4c(=O)oc5ccccc5c4s3)CC2C)c1 (centres undefined) -3.7%
CCOC(=O)c1c(C)oc2nc(C)nc(N3CCN(c4ccc(OC)cc4)CC3)c12 4.33%
CCN(CCCNC(=O)c1ccc(Sc2ccc(C)cc2)c(NC(C)=O)c1)c1cccc(C)c1 -0.569%
COc1ccc(CNC(=O)c2ccc(NC(=O)N3CC4CCCN4c4ccccc43)cc2)cc1 (centres undefined) -4.18%
OCCC(F)(F)C(F)(F)C(F)(F)C(F)(F)C(F)(F)C(F)(F)C(F)(F)C(F)(F)F 1.78% [at 201 µM]
COc1ccc(C(F)(F)F)cc1NC(=O)c1sc2nc(-c3cccs3)ccc2c1N -2.16%
CC1(C)C(=O)N(Br)C(=O)N1Br -5.8% [at 201 µM]
CCOC(=O)c1c(C)oc2nc(C)nc(N(CC(C)C)CC(C)C)c12 -1.94%
Cc1cc(=O)n(CC(=O)Nc2cccc([N+](=O)[O-])c2)c(-n2nc(C)cc2C)n1 3.16%
Cc1cc(C)cc(Nc2ncnc3onc(-c4ccc(F)cc4)c23)c1 3.63%
CSc1ccc(CCNC(=O)c2cc(C)nc3c2c(C)nn3-c2cccc(F)c2)cc1 6.29%
COc1ccccc1N1CCN(CCCNC(=O)c2cnn(-c3ccccc3Cl)c2C2CCN(C(=O)OC(C)(C)C)CC2)CC1 5.02%
O=C(Nc1cc(Cl)cc(Cl)c1)c1ccc2c(c1)N(Cc1cccc(Cl)c1)C(=O)c1ccccc1S2=O (centres undefined) -0.837%
COc1cccc(N2CCN(S(=O)(=O)c3cc(Br)cc4c3N(C(=O)C3CC3)CC4)CC2)c1 -4.31%
CCOC(=O)N1CCc2c(sc(NCc3cccc(F)c3)c2C(=O)Nc2ccccc2OCC)C1 -2.15%
COc1ccc(N=C(C)c2sc3ccccc3c2O)cc1 1.68%
CCc1ccc(C(=O)CC2(O)C(=O)N(CCc3ccccc3)c3ccc(Br)cc32)cc1 (centres undefined) 5.72%
COc1ccccc1-c1noc(CSc2nnc(-c3ccccc3)n2-c2ccc(C)c(C)c2)n1 10.2%
CCOCCCNC(=O)c1ccc2nc(CCc3ccccc3)oc2c1 4.71%
COc1ccccc1Nc1c2c(nc3ccc(NC(=O)/C=C/c4cc(OC)c(OC)c(OC)c4)cc13)CCCC2 -2.02%
CCN(CC)CCNc1ncnc2c1cnn2-c1cc(Cl)ccc1C 8.58%
COc1cccc(Cn2c(SCc3ccc(C(=O)N4CCC(C)CC4)cc3)nc3ccncc32)c1 3.21%
Cc1cc(C)cc(NC(=O)c2cnc3sc(N4CCCC4)nn3c2=O)c1 4.33%
CCOC(=O)c1ccc(N2C(=O)c3n[nH]c(-c4ccco4)c3C2c2ccc(O)cc2)cc1 (centres undefined) -1.97%
CCc1cccc(C)c1Nc1c(-c2ccc(N(C)C)cc2)nc2ncccn12 7.62%
CCOCCCNC(=O)c1c(NC(=O)Cc2coc3ccc(C)cc23)sc2c1CCC2 -6.01% [at 53 µM]
Cc1ccc(Nc2nnc(-c3ccc(C)c(S(=O)(=O)N4CCCCC4)c3)c3ccccc23)cc1 -3.05%
CCOC(=O)c1c(N)sc(C(C)=O)c1C 0.0277%
Cc1cccc(N2CCN(C3=C(c4ccccc4)C(=O)c4ccccc43)CC2)c1C -3.14%
O=C(Nc1cccc(-c2nc3ccccc3o2)c1)c1cccc(Br)c1 5.75%
CC(C)Cn1c(-c2ccc(S(=O)(=O)N3CCOCC3)cc2)csc1=Nc1cc(Cl)ccc1Cl 7.76%
Cn1c(=O)c2c(-c3ccccc3Br)n(Cc3ccccc3)cc2n(C)c1=O -1.69%
Clc1ccc(CSc2nncn3c2cc2occc23)cc1 3.3%
Cc1ccc2onc(CC(=O)N3CCN(c4ccc(Cl)cc4)CC3)c2c1 -4.05%
CCOc1cc(-c2nnc(SCC(=O)NC3CCCCC3)nc2-c2ccc(OC)c(OCC)c2)ccc1OC 1.75%
COC(=O)CC1Oc2ccccc2-n2cc(-c3ccccc3)nc21 (centres undefined) 2.42%
O=C(/C=C/Nc1ccccc1OC(F)(F)F)C(F)(F)F 5.17%
COc1cccc(-c2cc(C(=O)Nc3ccc(C)cc3)[nH]n2)c1 -2.44%
